Seven molecules from PubChem BioAssay (NCI) can be followed below.

The structures appear in SMILES notation. About 83,000 compounds went through this panel and 20% of them were active in at least one assay; those are over-represented in the sample as a whole.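 96-well plates, one dose, 48 hours. Percent growth reported; active if below 10.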 Values without a mark were called inactive. Activity calls are given as the source filed them.

Test systems include NCI-H23 lung; NCI-H226 lung; NCI-H322M lung; HOP-62 NSCLC; NCI-H460 lung; HOP-92 NSCLC; NCI-H522 lung; A549/ATCC NSCLC; 786-0 renal; COLO 205 colon; DU-145 prostate; K-562 leukemia; MALME-3M melanoma; MDA-MB-231 breast; RXF 393 renal; SF-268 CNS; SF-295 CNS; SF-539 CNS; UACC-257 melanoma; M14 melanoma.
Test in all cases: NCI-60 one-dose screen, 48 h (100 = growth as untreated, 0 = no growth, -100 = all killed)
Holding throughout (conditions): 10 µM unless noted

As for `COc1ccc(C(O)c2cc3c(N)c(C(=O)Nc4cccc(Cl)c4)sc3nc2C)cc1` (stereo not given), the growth is 37.8% in the assay on NCI-H23 lung; 29.5% in the assay with NCI-H226 lung; 46.6% in the assay on NCI-H322M lung; 26.6% in the assay on HOP-62 NSCLC; 1.28% (active) in the assay with NCI-H460 lung; 74% in the assay on HOP-92 NSCLC. For the same molecule, the growth in the assay with NCI-H522 lung is 14.6%; in the assay with A549/ATCC NSCLC, 21.2%; in the assay with 786-0 renal, 31.5%; with COLO 205 colon it was 3.71% (active); in the assay on DU-145 prostate, 8.86% (active); with K-562 leukemia, 10.7%. For the same molecule, the growth in the assay on MALME-3M melanoma is 41%; in the assay with MDA-MB-231 breast, 20.2%; with RXF 393 renal, -10.9% (active); in the assay with SF-268 CNS it was 28.9%; in the assay on SF-295 CNS, 9.76% (active); in the assay with SF-539 CNS it was 2.14% (active). For the same molecule, the results for the growth in the assay on UACC-257 melanoma and in the assay on M14 melanoma were 47.1% and 21.3%, respectively.

Take `CCCCCCCC/C=C\CCCCCCCCOc1ccc(CC(=O)NCC[N+](C)(C)C)cc1`: the growth with NCI-H23 lung is 67.2%; in the assay on NCI-H226 lung, 70%; in the assay on NCI-H322M lung, 85.6%; in the assay with HOP-62 NSCLC, 24.3%; in the assay with NCI-H460 lung, 29.9%; in the assay with HOP-92 NSCLC, 62.3%. Further, the growth in the assay with NCI-H522 lung is 50.7%; in the assay with A549/ATCC NSCLC, 74.1%; in the assay with 786-0 renal, 59.6%; in the assay with COLO 205 colon it was -69.1% (active); with DU-145 prostate, 75.6%; in the assay with K-562 leukemia, 55.1%. For the same molecule, the growth in the assay with MALME-3M melanoma was 70.2%; in the assay on MDA-MB-231 breast, 67.4%; in the assay with RXF 393 renal, -21.8% (active); with SF-268 CNS it was 68.6%; in the assay on SF-295 CNS it was 77.8%; with SF-539 CNS it was 66.8%. Further, the growth in the assay on UACC-257 melanoma was 79.7%; in the assay with M14 melanoma, 63.7%.

On to `COc1cc(C#Cc2ccc(=O)oc2C#Cc2ccccc2)cc(OC)c1OC`, for which the growth was 64.8% in the assay on NCI-H23 lung; 76.6% in the assay on NCI-H226 lung; 103% in the assay on NCI-H322M lung; 102% in the assay with HOP-62 NSCLC; 84.7% in the assay with NCI-H460 lung; 112% in the assay on HOP-92 NSCLC. Besides, the growth is 18.2% in the assay with NCI-H522 lung; 95.7% with A549/ATCC NSCLC; 83% with 786-0 renal; 23.6% in the assay on COLO 205 colon; 65.7% in the assay with DU-145 prostate; 4.76% (active) in the assay with K-562 leukemia. The growth in the assay on MALME-3M melanoma was 75.9%; with MDA-MB-231 breast, 89%; in the assay with RXF 393 renal it was 78.7%; in the assay on SF-268 CNS it was 43.5%; in the assay on SF-295 CNS, 96.9%; with SF-539 CNS it was 110%. Besides, the growth in the assay with UACC-257 melanoma is 108%; in the assay with M14 melanoma, 72.6%.

On to `Nc1c(C(=O)O)cc(Cl)cc1[N+](=O)[O-]`, for which the growth in the assay on NCI-H23 lung is 90.6%; in the assay on NCI-H226 lung it was 96.4%; with NCI-H322M lung, 103%; in the assay with HOP-62 NSCLC, 89.7%; in the assay with NCI-H460 lung, 108%; with HOP-92 NSCLC, 58.7%. Further, the growth with NCI-H522 lung is 98.4%; in the assay with A549/ATCC NSCLC, 97.6%; in the assay with 786-0 renal it was 96.1%; with COLO 205 colon, 115%; in the assay on DU-145 prostate, 108%; in the assay with K-562 leukemia, 95.2%. Further, the growth in the assay on MALME-3M melanoma is 105%; in the assay on MDA-MB-231 breast, 91.3%; in the assay with RXF 393 renal it was 88.9%; in the assay with SF-268 CNS, 98%; with SF-295 CNS, 109%; in the assay with SF-539 CNS, 99.7%. The growth in the assay with UACC-257 melanoma and in the assay with M14 melanoma was 96.8% throughout.

For `O=C(N/N=C/c1ccc(Cl)cc1Cl)c1ccc2nc(-c3ccc(Cl)cc3)[nH]c2c1`, the growth is -0.367% (active) with NCI-H23 lung; 99.3% in the assay on NCI-H226 lung; 27.7% with NCI-H322M lung; 8.05% (active) with HOP-62 NSCLC; -33.6% (active) with NCI-H460 lung; 28.1% with HOP-92 NSCLC. For the same molecule, the growth in the assay with NCI-H522 lung is 63.2%; in the assay with A549/ATCC NSCLC, -26.7% (active); in the assay on 786-0 renal, -42.1% (active); with COLO 205 colon it was -23.9% (active); with DU-145 prostate, 30.5%; in the assay on K-562 leukemia, 8.67% (active). In addition, the growth was -58.7% (active) in the assay on MALME-3M melanoma; 9.48% (active) with MDA-MB-231 breast; 18.9% with RXF 393 renal; 38% in the assay with SF-268 CNS; -49.3% (active) in the assay with SF-295 CNS; 37.1% in the assay with SF-539 CNS. Further, the growth was 31.7% in the assay on UACC-257 melanoma and 19.7% with M14 melanoma.

As for `COc1ccc(C2CC(c3ccc4c(c3)OCO4)=Nc3c(N)ncnc3N2)cc1` (stereo not given), the growth is 107% with NCI-H23 lung; 100% with NCI-H226 lung; 95.4% in the assay on NCI-H322M lung; 88.6% with HOP-62 NSCLC; 111% in the assay on NCI-H460 lung; 62.4% in the assay on HOP-92 NSCLC. Further, the growth was 108% in the assay with NCI-H522 lung; 104% in the assay with A549/ATCC NSCLC; 102% with 786-0 renal; 100% in the assay with COLO 205 colon; 141% in the assay on DU-145 prostate; 99.6% in the assay with K-562 leukemia. Besides, the growth in the assay with MALME-3M melanoma is 106%; with MDA-MB-231 breast, 90.1%; in the assay with RXF 393 renal it was 84.3%; with SF-268 CNS it was 93.3%; with SF-295 CNS it was 168%; in the assay on SF-539 CNS, 110%. For the same molecule, the values for the growth with UACC-257 melanoma and with M14 melanoma were 107% and 105%, respectively.

Take `Clc1ccc(-c2cn3ccsc3n2)c(Cl)c1Cl`: the growth was 89.8% in the assay with NCI-H23 lung; 84.6% in the assay with NCI-H226 lung; 118% in the assay with NCI-H322M lung; 84.9% with HOP-62 NSCLC; 105% in the assay on NCI-H460 lung; 58.8% in the assay with HOP-92 NSCLC. Also, the growth in the assay on NCI-H522 lung was 81.3%; in the assay on A549/ATCC NSCLC, 97.5%; in the assay with 786-0 renal, 103%; in the assay on COLO 205 colon it was 94.9%; in the assay with DU-145 prostate it was 76.2%; with K-562 leukemia it was 73.1%. The growth in the assay on MALME-3M melanoma was 117%; in the assay on MDA-MB-231 breast it was 76.1%; with RXF 393 renal it was 95.2%; in the assay on SF-268 CNS, 102%; in the assay with SF-295 CNS it was 91.8%; in the assay with SF-539 CNS, 88%. The growth in the assay with UACC-257 melanoma was 87.7%; with M14 melanoma it was 98.7%.
